# PubChem BioAssay (NCATS)
# Values joined by “and” are separate entries in the source; they are usually repeats but may differ in a detail not shown here. Equal entries are not always repeated. Values without a mark were called inactive. Records with an inconclusive call do not appear. A call without a number means that no potency is given here. Some structures have more than one record in an assay (separate samples or runs), and their calls can disagree. Active and inactive are the calls of the source. Unless noted, the call rests on the fitted dose curve; in most records, active means well fitted curve in the direction sought with a large enough effect; inconclusive means small, poorly fitted or top-dose-only effect, or another doubt; inactive means no such curve, though single readings can be large; an effect the other way counts as inactive or inconclusive.
# How the values were obtained:
# PA-1 = assay: Primary qHTS to identify gynecologic anti-cancer compounds using libraries of approved drugs and bioactive compounds (AID 1345084); conditions: Gynecologic cancer cell panel viability, ATPlite luminescence, 48 h; series mostly up to 57.5 µM; further: nearly all actives have a fitted effect of over 55% in size
# How it was run: (§1)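 Cells, 1,000 per well, were allowed to settle for 16 h at 37 C before compound addition. Five concentrations were tested for 48 h, and viability was read by ATPlite luminescence after 15 min at room temperature.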
# SKOV3 = assay: as above; conditions: Gynecologic cancer cell panel viability, ATPlite luminescence, 48 h; series mostly up to 57.5 µM
# How it was run: as §1
# Tov-21-G = assay: as above; conditions: Gynecologic cancer cell panel viability, ATPlite luminescence, 48 h; series mostly up to 57.5 µM
# How it was run: as §1
# Tov112D = assay: as above; conditions: Gynecologic cancer cell panel viability, ATPlite luminescence, 48 h; series mostly up to 57.5 µM
# How it was run: as §1
# [1] = Drug repurposing screens with cells derived from glioblastoma tumor samples (AID 1345199); conditions: GBM patient neurospheres viability, ATP luminescence, 48 h; further: nearly all actives have a fitted effect of over 40% in size; further: potency means the concentration at half of the fitted maximal effect
# How it was run: (§2)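 Primary testing used CD133+ neurospheres from four GBM patients, seven concentrations, 48 h exposure and ATP-based viability; confirmation added three slower-growing patient lines.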
# astro = assay: as above; conditions: viability, ATP luminescence, 48 h; series mostly up to 45.9 µM
# How it was run: as §2
# [2] = biological target: Nuclear receptor subfamily 1 group I member 2 (Rattus norvegicus) (UniProt Q9R1A7); assay: qHTS assay for small molecule activators of the rat pregnane X receptor (rPXR) signaling pathway (AID 651751; call rule not given here); conditions: rPXR reporter cells, luciferase (One-Glo), 24 h
# Nuclear receptor subfamily 1 group I member 2 (Rattus norvegicus), sequence (Q9R1A7 whole entry, looked up): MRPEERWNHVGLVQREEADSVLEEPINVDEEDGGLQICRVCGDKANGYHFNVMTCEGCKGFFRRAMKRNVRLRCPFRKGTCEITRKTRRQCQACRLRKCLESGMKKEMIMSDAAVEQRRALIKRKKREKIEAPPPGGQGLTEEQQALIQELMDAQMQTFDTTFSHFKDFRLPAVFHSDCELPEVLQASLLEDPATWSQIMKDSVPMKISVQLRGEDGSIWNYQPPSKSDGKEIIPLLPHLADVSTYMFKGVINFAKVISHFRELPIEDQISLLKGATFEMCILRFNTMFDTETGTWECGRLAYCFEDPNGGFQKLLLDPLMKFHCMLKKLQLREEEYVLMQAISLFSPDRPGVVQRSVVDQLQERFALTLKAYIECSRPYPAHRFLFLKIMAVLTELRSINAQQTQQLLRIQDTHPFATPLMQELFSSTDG
# [3] = at 91.6 µM (top of the series), tumour line B
# [4] = at 91.6 µM (top of the series), tumour line D
# [5] = at 21.2 µM (top of the series), tumour line B
# [6] = at 21.2 µM (top of the series), tumour line D
# [7] = at 21.3 µM (top of the series), tumour line A
# [8] = at 45.9 µM (top of the series), tumour line B
# [9] = at 45.9 µM (top of the series), tumour line D
# [10] = at 46 µM (top of the series), tumour line A
# [11] = at 46.1 µM (top of the series), tumour line C
smiles,measurement,setting,value
C#CC(O)(C=CCl)CC (centres undefined),Potency,PA-1,inactive
same,outcome,SKOV3,inactive
same,Potency,Tov-21-G,inactive
same,Potency,Tov112D,inactive
C=CCC1([C@H](C)CCC)C(=O)NC(=O)NC1=O,Potency,PA-1,inactive
same,outcome,SKOV3,inactive
same,Potency,Tov-21-G,inactive
same,Potency,Tov112D,inactive
same,"activity, negative = cell killing",[1]; [3],-8.55%
same,"activity, negative = cell killing",[1]; [4],-0.262%
C[C@]12CC[C@H]3[C@@H](CCC4=CC(=O)CC[C@@H]43)[C@@H]1CC[C@@H]2OC(=O)CCC1CCCCC1,Potency,PA-1,inactive
same,outcome,SKOV3,inactive
same,Potency,Tov-21-G,inactive
same,Potency,Tov112D,inactive
C[C@@H](N)[C@@H](O)c1ccccc1,Potency,PA-1,inactive
same,outcome,SKOV3,inactive
same,Potency,Tov-21-G,inactive
same,Potency,Tov112D,inactive
same,"activity, negative = cell killing",[1]; [5],-14.5%
same,"activity, negative = cell killing",[1]; [6],16.2%
same,"activity, negative = cell killing",[1]; [7],-20.6%
same,Potency,astro,inactive
COC(=O)C(Cl)C(=O)OC,Potency,PA-1,inactive
same,outcome,SKOV3,inactive
same,Potency,Tov-21-G,inactive
same,Potency,Tov112D,inactive
same,"activity, negative = cell killing",[1]; [8],-9.36%
same,"activity, negative = cell killing",[1]; [9],-17%
same,"activity, negative = cell killing",[1]; [10],-23.7%
same,Potency,astro,inactive
C[N+]1(CCF)[C@@H]2CC[C@H]1CC(OC(=O)C(O)(c1ccccc1)c1ccccc1)C2 (some centres undefined),Potency,PA-1,inactive
same,outcome,SKOV3,inactive
same,Potency,Tov-21-G,inactive
same,Potency,Tov112D,inactive
same,"activity, negative = cell killing",[1]; [8],-12.6%
same,"activity, negative = cell killing",[1]; [9],-18.1%
same,Potency,[1]; tumour line A,11.2 µM (active)
CN(C)CCc1c[nH]c2cccc(OP(=O)(O)O)c12,Potency,PA-1,inactive
same,outcome,SKOV3,inactive
same,Potency,Tov-21-G,inactive
same,Potency,Tov112D,inactive
same,"activity, negative = cell killing","[1]; at 91.6 µM (top of the series), tumour line A",-30.1%
same,"activity, negative = cell killing",[1]; [3],-11.6%
same,"activity, negative = cell killing",[1]; [4],-12.3%
same,Potency,astro,inactive
CCN(CC)CCc1c[nH]c2ccccc12,Potency,PA-1,inactive
same,outcome,SKOV3,inactive
same,Potency,Tov-21-G,inactive
same,Potency,Tov112D,inactive
same,"activity, negative = cell killing","[1]; at 108 µM (top of the series), tumour line B",-10.6%
same,"activity, negative = cell killing","[1]; at 108 µM (top of the series), tumour line D",-16.4%
same,Potency,[1]; tumour line A,63.1 µM (active)
COP(=S)(OC)Oc1ccc(S(=O)(=O)N(C)C)cc1,Potency,PA-1,inactive
same,outcome,SKOV3,inactive
same,Potency,Tov-21-G,inactive
same,Potency,Tov112D,inactive
same,"activity, negative = cell killing",[1]; [8],-4.11%
same,"activity, negative = cell killing",[1]; [9],-25%
same,"activity, negative = cell killing",[1]; [10],-29.3%
same,Potency,astro,inactive
COC(=O)[C@@H](N)CCCN/C(N)=N/[N+](=O)[O-],Potency,PA-1,inactive
same,outcome,SKOV3,inactive
same,Potency,Tov-21-G,inactive
same,Potency,Tov112D,inactive
same,"activity, negative = cell killing",[1]; [8],0.524%
same,"activity, negative = cell killing",[1]; [9],-1.49%
same,"activity, negative = cell killing",[1]; [10],-15.6%
CCCCCCC(=O)CCCCCC/C=C/C[C@@H](O)[C@H](O)[C@@](N)(CO)C(=O)O,Potency,PA-1,inactive
same,outcome,SKOV3,inactive
same,Potency,Tov-21-G,inactive
same,Potency,Tov112D,inactive
same,"activity, negative = cell killing",[1]; [8],-13.1% and -22.4%
same,"activity, negative = cell killing",[1]; [9],-26.9% and -22.9%
same,Potency,[1]; tumour line A,35.5 µM (active)
NC1=NC(=O)C(c2ccccc2)O1 (centres undefined),Potency,PA-1,inactive
same,outcome,SKOV3,inactive
same,Potency,Tov-21-G,inactive
same,Potency,Tov112D,inactive
same,"activity, negative = cell killing",[1]; [8],-0.343%
same,"activity, negative = cell killing",[1]; [9],-7.44%
same,"activity, negative = cell killing",[1]; [10],-19.1%
CCC(C)(C)c1ccc(O)cc1,Potency,PA-1,inactive
same,outcome,SKOV3,inactive
same,Potency,Tov-21-G,inactive
same,Potency,Tov112D,inactive
same,"activity, negative = cell killing",[1]; [8],-7.41%
same,"activity, negative = cell killing",[1]; [9],13.4%
same,"activity, negative = cell killing",[1]; [10],-14.1%
same,"activity, negative = cell killing",[1]; [11],-3.53%
same,max response,[2],1.88% and -0.811%
O=[N+]([O-])O[C@H]1CO[C@H]2[C@@H]1OC[C@H]2O[N+](=O)[O-],Potency,PA-1,inactive
same,outcome,SKOV3,inactive
same,Potency,Tov-21-G,inactive
same,Potency,Tov112D,inactive
same,"activity, negative = cell killing",[1]; [8],-6.92%
same,"activity, negative = cell killing",[1]; [9],3.62%
same,"activity, negative = cell killing",[1]; [10],-13.3%
CC1(C)C(C=C(Cl)Cl)C1C(=O)OC(C#N)c1cccc(Oc2ccccc2)c1 (centres undefined),Potency,PA-1,inactive
same,outcome,SKOV3,inactive
same,Potency,Tov-21-G,inactive
same,Potency,Tov112D,inactive
same,"activity, negative = cell killing",[1]; [8],-16.8%
same,"activity, negative = cell killing",[1]; [11],-35.5%
same,Potency,[1]; tumour line A,25.1 µM (active)
same,Potency,astro,inactive
CN1C(=O)NC(=O)C(C)(C2=CCCCC2)C1=O (centres undefined),Potency,PA-1,inactive
same,outcome,SKOV3,inactive
same,Potency,Tov-21-G,inactive
same,Potency,Tov112D,inactive
same,"activity, negative = cell killing",[1]; [8],16.4% and -21.6%
same,"activity, negative = cell killing",[1]; [9],3.59% and 4.39%
same,"activity, negative = cell killing",[1]; [10],3.99%
same,Potency,astro,inactive
COc1cccc([C@@]2(O)CCCC[C@@H]2CN(C)C)c1,Potency,PA-1,inactive
same,outcome,SKOV3,inactive
same,Potency,Tov-21-G,inactive
same,Potency,Tov112D,inactive
same,"activity, negative = cell killing",[1]; [8],-5.81%
same,"activity, negative = cell killing",[1]; [9],6.21%
same,"activity, negative = cell killing",[1]; [10],-29.2%
same,Potency,astro,inactive
CNC(C)(C)Cc1ccccc1,Potency,PA-1,inactive
same,outcome,SKOV3,inactive
same,Potency,Tov-21-G,inactive
same,Potency,Tov112D,inactive
same,"activity, negative = cell killing",[1]; [5],-7.53%
same,"activity, negative = cell killing",[1]; [6],-8.31%
same,"activity, negative = cell killing",[1]; [7],-29.6%
Cc1ncsc1CCCl,Potency,PA-1,inactive
same,outcome,SKOV3,inactive
same,Potency,Tov-21-G,inactive
same,Potency,Tov112D,inactive
same,"activity, negative = cell killing",[1]; [8],-10.2%
same,"activity, negative = cell killing",[1]; [9],-8.99%
same,"activity, negative = cell killing",[1]; [10],4.91%
same,Potency,astro,inactive
CC(C)c1c(CN(C)C(C)Cc2ccccc2)n(C)n(-c2ccccc2)c1=O (centres undefined),Potency,PA-1,inactive
same,outcome,SKOV3,inactive
same,Potency,Tov-21-G,inactive
same,Potency,Tov112D,inactive
same,"activity, negative = cell killing",[1]; [5],-20.9%
same,"activity, negative = cell killing",[1]; [6],-18.5%
same,Potency,[1]; tumour line A,11.2 µM (active)
same,Potency,astro,inactive
